Reference: PMC7862700, “An all-to-all approach to the identification of sequence-specific readers for epigenetic DNA modifications on cytosine”

Experiments:
Assay in all cases: DAPPL (digital affinity profiling via proximity ligation, sequencing); 10 mM Tris-HCl pH 7.5, 50 mM NaCl, 1 mM DTT, 4% glycerol, room temperature, 30 min; GST-TFs on glutathione beads, 16-mer random dsDNA library, 0.1% formaldehyde crosslink after washing; high values mean tight binding
ERG = target: T1, ERG (Homo sapiens, UniProt P11308 1-479); settings: protein: recombinant; tags: N-terminal GST; dsDNA, one strand shown
T1 sequence: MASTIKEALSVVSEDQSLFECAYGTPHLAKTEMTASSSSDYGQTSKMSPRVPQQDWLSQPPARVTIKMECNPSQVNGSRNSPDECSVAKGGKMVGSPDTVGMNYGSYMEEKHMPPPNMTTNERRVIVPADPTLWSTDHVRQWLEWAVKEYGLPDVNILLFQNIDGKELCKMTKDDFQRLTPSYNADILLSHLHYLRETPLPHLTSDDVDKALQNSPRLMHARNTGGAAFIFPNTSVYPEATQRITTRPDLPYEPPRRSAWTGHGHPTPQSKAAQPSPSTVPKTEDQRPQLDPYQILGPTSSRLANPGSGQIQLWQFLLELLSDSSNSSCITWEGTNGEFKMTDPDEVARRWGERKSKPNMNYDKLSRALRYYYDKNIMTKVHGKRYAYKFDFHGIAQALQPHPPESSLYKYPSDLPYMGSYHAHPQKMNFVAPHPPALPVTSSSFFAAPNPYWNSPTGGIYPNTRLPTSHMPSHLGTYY
Summary of the method: (§1)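 GST fusions of human transcription factors were expressed in yeast and captured with glutathione beads. Once given DNA barcodes and pooled alongside a tag-only sample, they were incubated for 30 min at room temperature with 200 nmole of a random double-stranded 16-mer DNA library in Tris/NaCl/DTT/glycerol buffer, then washed, crosslinked (0.1% formaldehyde), proximity-ligated, PCR-amplified and sequenced on an Illumina NextSeq500. The binding signal of each hexamer is its read frequency for a factor divided by its frequency for the tag-only sample.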

ELF1 = ELF1 (Homo sapiens, UniProt P32519 1-619); settings: protein: recombinant; tags: N-terminal GST; dsDNA, one strand shown
Summary of the method: as §1

EHF = target: T2, EHF (Homo sapiens, UniProt Q9NZC4 1-300); settings: protein: recombinant; tags: N-terminal GST; dsDNA, one strand shown
T2 sequence: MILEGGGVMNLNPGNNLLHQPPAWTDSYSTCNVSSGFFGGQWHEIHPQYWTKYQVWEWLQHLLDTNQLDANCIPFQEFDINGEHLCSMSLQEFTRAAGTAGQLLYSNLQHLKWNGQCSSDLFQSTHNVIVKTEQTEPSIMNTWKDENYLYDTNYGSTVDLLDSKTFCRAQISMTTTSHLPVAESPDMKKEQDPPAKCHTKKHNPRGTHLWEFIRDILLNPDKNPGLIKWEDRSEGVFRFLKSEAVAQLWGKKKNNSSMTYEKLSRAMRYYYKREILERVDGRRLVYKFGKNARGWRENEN
Summary of the method: as §1

FEV = target: T3, FEV (Homo sapiens, UniProt Q99581 1-238); settings: protein: recombinant; tags: N-terminal GST; dsDNA, one strand shown
T3 sequence: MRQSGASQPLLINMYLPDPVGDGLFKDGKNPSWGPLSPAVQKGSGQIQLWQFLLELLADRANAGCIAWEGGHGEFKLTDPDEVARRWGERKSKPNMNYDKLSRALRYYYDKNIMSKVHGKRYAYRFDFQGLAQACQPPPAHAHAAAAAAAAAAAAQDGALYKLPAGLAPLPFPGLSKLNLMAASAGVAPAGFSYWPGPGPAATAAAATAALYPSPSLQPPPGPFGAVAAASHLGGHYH
Summary of the method: as §1

HSF1 = HSF1 (Homo sapiens, UniProt Q00613 1-529); settings: protein: recombinant; tags: N-terminal GST; chain copies: 3; dsDNA, one strand shown
Summary of the method: as §1

ELF4 = ELF4 (Homo sapiens, UniProt Q99607 1-663); settings: protein: recombinant; tags: N-terminal GST; dsDNA, one strand shown
Summary of the method: as §1

ELK4 = target: T4, ELK4 (Homo sapiens, UniProt P28324-2 1-405); settings: protein: recombinant; tags: N-terminal GST; dsDNA, one strand shown
T4 sequence: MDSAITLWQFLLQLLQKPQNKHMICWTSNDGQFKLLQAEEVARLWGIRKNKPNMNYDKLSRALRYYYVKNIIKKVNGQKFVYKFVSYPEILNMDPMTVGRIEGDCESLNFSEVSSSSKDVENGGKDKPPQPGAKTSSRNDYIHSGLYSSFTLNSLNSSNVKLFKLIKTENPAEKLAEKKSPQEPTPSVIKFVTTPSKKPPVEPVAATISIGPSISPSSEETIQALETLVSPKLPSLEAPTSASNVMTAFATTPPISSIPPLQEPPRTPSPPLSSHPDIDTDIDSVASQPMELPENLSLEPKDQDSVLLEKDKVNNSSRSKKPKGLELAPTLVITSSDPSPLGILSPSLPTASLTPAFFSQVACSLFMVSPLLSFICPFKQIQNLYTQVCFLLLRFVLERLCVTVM
Summary of the method: as §1

ETV2 = target: T5, ETV2 (Homo sapiens, UniProt O00321 1-342); settings: protein: recombinant; tags: N-terminal GST; dsDNA, one strand shown
T5 sequence: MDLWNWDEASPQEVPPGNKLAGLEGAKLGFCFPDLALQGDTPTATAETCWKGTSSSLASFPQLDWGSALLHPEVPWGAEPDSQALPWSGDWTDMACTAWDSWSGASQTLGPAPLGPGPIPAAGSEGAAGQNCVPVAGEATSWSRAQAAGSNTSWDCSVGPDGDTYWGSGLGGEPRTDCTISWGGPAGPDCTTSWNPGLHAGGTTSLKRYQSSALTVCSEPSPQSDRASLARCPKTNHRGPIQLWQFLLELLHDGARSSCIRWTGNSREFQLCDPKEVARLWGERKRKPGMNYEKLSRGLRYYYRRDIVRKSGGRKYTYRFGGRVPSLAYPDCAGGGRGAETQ
Summary of the method: as §1

CRX = CRX (Homo sapiens, UniProt O43186 1-299); settings: protein: recombinant; tags: N-terminal GST; dsDNA, one strand shown
Summary of the method: as §1

ETV1 = ETV1 (Homo sapiens, UniProt P50549 1-477); settings: protein: recombinant; tags: N-terminal GST; dsDNA, one strand shown
Summary of the method: as §1

ETV3L = target: T6, ETV3L (Homo sapiens, UniProt Q6ZN32 1-361); settings: protein: recombinant; tags: N-terminal GST; dsDNA, one strand shown
T6 sequence: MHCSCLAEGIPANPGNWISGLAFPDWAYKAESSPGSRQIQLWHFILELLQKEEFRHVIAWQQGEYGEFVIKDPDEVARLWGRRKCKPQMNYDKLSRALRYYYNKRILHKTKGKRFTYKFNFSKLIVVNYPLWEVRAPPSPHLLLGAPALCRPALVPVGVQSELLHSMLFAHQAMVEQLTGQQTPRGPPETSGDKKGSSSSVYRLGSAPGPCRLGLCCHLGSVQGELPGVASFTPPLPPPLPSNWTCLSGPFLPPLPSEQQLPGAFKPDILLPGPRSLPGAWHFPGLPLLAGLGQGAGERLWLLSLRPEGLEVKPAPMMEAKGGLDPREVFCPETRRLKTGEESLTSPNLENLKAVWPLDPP
Summary of the method: as §1

ETS2 = target: T7, ETS2 (Homo sapiens, UniProt P15036 1-469); settings: protein: recombinant; tags: N-terminal GST; dsDNA, one strand shown
T7 sequence: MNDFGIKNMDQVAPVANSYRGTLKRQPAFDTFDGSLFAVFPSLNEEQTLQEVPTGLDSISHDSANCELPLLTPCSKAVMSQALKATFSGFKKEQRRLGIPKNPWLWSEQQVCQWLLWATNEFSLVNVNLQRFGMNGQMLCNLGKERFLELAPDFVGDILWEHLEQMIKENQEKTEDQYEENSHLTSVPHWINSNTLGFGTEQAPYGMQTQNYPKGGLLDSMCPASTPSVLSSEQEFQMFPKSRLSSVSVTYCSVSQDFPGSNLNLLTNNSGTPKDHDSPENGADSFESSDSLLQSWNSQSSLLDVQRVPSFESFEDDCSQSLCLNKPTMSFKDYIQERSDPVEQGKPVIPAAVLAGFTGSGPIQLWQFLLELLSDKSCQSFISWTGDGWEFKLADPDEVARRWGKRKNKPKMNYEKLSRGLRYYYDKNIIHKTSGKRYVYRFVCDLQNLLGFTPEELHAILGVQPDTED
Summary of the method: as §1

SPDEF = target: T8, SPDEF (Homo sapiens, UniProt O95238 1-335); settings: protein: recombinant; tags: N-terminal GST; dsDNA, one strand shown
T8 sequence: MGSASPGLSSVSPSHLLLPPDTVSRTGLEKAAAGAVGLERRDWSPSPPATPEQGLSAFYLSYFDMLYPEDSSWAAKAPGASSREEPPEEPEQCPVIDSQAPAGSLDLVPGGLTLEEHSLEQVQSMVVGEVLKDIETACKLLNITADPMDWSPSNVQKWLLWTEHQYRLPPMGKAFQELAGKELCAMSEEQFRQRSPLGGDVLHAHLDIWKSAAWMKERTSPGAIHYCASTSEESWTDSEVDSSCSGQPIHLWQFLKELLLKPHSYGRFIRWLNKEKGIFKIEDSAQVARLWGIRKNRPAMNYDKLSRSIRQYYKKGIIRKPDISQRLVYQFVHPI
Summary of the method: as §1

ETV7 = target: T9, ETV7 (Homo sapiens, UniProt Q9Y603 1-341); settings: protein: recombinant; tags: N-terminal GST; dsDNA, one strand shown
T9 sequence: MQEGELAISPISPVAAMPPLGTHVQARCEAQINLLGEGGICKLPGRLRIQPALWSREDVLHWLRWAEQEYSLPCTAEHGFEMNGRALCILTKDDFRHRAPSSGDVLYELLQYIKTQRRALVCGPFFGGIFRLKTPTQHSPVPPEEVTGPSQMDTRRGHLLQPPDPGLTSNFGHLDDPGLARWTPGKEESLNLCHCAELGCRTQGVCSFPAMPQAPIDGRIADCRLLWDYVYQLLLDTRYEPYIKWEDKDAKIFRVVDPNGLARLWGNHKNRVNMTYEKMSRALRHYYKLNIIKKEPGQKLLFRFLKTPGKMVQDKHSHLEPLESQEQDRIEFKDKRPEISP
Summary of the method: as §1

ETV3 = target: T10, ETV3 (Homo sapiens, UniProt P41162-2 1-143); settings: protein: recombinant; tags: N-terminal GST; dsDNA, one strand shown
T10 sequence: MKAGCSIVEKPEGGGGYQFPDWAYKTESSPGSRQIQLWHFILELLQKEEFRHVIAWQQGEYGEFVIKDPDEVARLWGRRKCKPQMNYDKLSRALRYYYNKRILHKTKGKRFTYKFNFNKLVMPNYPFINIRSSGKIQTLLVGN
Summary of the method: as §1

ETV6 = ETV6 (Homo sapiens, UniProt P41212 1-452); settings: protein: recombinant; tags: N-terminal GST; dsDNA, one strand shown
Summary of the method: as §1

Sequence of ELF4 (Q99607 whole entry): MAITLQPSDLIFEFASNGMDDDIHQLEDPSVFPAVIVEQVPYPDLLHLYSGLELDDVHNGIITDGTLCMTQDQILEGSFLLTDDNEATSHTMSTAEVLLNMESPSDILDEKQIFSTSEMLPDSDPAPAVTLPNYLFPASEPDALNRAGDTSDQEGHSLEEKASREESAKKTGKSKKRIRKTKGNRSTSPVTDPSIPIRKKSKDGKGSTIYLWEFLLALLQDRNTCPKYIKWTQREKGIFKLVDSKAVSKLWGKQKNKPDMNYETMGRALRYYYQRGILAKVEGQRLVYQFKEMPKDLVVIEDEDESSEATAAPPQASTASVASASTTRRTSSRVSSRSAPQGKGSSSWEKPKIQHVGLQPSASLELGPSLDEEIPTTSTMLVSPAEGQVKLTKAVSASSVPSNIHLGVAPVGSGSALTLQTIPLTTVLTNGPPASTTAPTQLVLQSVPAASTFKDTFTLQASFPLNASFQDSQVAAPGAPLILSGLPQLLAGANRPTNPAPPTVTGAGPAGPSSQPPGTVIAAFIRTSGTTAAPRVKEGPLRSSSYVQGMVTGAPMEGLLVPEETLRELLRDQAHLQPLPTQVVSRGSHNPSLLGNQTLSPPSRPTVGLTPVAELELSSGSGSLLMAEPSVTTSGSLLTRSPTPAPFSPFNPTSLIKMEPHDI
Sequence of CRX (O43186 whole entry): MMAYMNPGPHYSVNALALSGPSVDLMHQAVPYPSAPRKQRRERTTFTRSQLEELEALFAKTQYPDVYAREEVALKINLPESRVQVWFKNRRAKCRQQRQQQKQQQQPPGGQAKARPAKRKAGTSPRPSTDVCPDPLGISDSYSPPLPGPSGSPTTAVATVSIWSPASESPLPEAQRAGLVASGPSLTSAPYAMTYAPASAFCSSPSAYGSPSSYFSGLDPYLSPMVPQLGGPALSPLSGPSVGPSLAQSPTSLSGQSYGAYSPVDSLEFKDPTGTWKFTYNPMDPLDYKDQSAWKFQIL
Sequence of ETV1 (P50549 whole entry): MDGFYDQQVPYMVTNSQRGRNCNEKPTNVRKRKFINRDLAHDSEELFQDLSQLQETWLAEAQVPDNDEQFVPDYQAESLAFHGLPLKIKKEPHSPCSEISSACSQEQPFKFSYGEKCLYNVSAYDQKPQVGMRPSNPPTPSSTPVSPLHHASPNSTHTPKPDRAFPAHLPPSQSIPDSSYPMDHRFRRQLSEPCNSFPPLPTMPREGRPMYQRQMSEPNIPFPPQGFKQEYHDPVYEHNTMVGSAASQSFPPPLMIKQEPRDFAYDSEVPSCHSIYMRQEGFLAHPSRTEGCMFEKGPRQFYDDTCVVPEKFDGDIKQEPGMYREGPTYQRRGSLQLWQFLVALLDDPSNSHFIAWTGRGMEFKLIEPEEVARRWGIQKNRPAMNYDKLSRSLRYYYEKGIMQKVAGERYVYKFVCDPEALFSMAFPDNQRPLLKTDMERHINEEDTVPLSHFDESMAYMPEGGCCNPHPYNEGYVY
Sequence of ELF1 (P32519 whole entry): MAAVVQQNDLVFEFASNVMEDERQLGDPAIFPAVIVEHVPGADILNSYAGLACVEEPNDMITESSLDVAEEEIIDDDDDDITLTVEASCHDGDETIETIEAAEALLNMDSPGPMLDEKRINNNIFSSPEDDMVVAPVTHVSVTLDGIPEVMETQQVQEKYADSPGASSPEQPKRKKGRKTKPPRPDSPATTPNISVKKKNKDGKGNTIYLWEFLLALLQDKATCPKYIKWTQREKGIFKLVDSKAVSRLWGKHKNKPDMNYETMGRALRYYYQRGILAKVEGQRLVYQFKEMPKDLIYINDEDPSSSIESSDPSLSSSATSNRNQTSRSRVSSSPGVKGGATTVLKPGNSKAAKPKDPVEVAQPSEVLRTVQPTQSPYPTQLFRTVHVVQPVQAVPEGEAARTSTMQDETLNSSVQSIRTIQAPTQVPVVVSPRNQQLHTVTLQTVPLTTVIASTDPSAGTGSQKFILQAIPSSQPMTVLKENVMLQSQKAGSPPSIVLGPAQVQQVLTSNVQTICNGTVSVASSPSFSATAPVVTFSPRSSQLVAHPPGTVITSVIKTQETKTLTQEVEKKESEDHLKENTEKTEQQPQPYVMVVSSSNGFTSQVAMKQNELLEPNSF
Sequence of ETV6 (P41212 whole entry): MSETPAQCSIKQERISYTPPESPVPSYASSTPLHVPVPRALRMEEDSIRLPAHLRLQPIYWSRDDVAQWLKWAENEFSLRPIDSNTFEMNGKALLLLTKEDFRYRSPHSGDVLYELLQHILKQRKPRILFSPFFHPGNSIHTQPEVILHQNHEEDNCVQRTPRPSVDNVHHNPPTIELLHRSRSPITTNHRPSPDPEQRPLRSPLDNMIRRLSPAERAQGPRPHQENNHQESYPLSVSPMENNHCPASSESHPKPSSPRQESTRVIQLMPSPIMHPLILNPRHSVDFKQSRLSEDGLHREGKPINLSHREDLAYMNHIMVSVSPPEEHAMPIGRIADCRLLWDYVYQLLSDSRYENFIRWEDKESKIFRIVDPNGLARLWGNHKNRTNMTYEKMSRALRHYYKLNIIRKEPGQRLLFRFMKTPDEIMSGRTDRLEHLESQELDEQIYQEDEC
Sequence of HSF1 (Q00613 whole entry): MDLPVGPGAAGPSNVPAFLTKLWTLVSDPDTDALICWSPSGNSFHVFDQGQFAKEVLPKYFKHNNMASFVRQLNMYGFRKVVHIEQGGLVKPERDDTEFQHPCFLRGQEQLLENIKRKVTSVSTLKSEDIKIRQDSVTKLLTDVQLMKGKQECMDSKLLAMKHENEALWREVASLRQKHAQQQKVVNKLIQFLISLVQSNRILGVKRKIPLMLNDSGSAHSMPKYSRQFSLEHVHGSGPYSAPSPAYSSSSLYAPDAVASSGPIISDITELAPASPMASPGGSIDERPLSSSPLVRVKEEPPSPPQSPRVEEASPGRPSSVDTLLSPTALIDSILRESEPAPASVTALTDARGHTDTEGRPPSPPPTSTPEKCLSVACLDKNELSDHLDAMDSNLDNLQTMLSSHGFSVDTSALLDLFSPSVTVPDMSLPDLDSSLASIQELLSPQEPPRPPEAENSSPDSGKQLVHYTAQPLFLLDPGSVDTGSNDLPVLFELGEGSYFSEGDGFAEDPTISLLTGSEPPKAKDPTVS

**Q.** For ATTAGT, which binding signal (ERG) is on record?
**A.** The binding signal was 1.01 fold enrichment (6-mer frequency, TF over GST control).

**Q.** And the binding signal (ELF1)?
**A.** Its binding signal is 1.03 fold enrichment (6-mer frequency, TF over GST control).

**Q.** And the binding signal (EHF)?
**A.** Its binding signal is 1 fold enrichment (6-mer frequency, TF over GST control).

**Q.** What about the binding signal (FEV) of the same sequence?
**A.** Its binding signal is 1.01 fold enrichment (6-mer frequency, TF over GST control).

**Q.** What about the binding signal (HSF1) of the same sequence?
**A.** The binding signal was 1.69 fold enrichment (6-mer frequency, TF over GST control).

**Q.** What about the binding signal (ELF4) of the same sequence?
**A.** The binding signal was 1.06 fold enrichment (6-mer frequency, TF over GST control).

**Q.** And the binding signal (ELK4)?
**A.** The binding signal was 1.2 fold enrichment (6-mer frequency, TF over GST control).

**Q.** What about the binding signal (ETV2) of the same sequence?
**A.** The binding signal was 1.12 fold enrichment (6-mer frequency, TF over GST control).

**Q.** What about the binding signal (CRX) of the same sequence?
**A.** The binding signal was 2.44 fold enrichment (6-mer frequency, TF over GST control).

**Q.** What about the binding signal (ETV1) of the same sequence?
**A.** Its binding signal is 1.03 fold enrichment (6-mer frequency, TF over GST control).

**Q.** What about the binding signal (ETV3L) of the same sequence?
**A.** Its binding signal is 1.03 fold enrichment (6-mer frequency, TF over GST control).

**Q.** And the binding signal (ETS2)?
**A.** The binding signal was 1.01 fold enrichment (6-mer frequency, TF over GST control).

**Q.** What about the binding signal (SPDEF) of the same sequence?
**A.** Its binding signal is 1.06 fold enrichment (6-mer frequency, TF over GST control).

**Q.** What about the binding signal (ETV7) of the same sequence?
**A.** The binding signal was 1.08 fold enrichment (6-mer frequency, TF over GST control).

**Q.** What about the binding signal (ETV3) of the same sequence?
**A.** The binding signal was 1.01 fold enrichment (6-mer frequency, TF over GST control).

**Q.** And the binding signal (ETV6)?
**A.** Its binding signal is 1.01 fold enrichment (6-mer frequency, TF over GST control).
